# Reference: publication PMC5700166
# Substitutions are numbered along the chain they refer to.
# Assays:
# Test in all cases: protein-binding microarray (PBM); PBM: ~300 nM protein, 6 mM HEPES pH 7.8, 80 mM KCl, 0.5 mM EDTA, 0.5 mM EGTA, 6% glycerol, 35 ng/ul poly-dIdC, 1% milk, 1 h, room temperature; Ap Aiptasia and Nv Nematostella (sea anemones) / Co Capsaspora / Aq Amphimedon (sponge) / Dm Drosophila / Hu human; RHD is the Rel homology domain; high values mean tight binding
# Conditions in all cases: dsDNA, one strand shown
# GST-Ap-NF-kB RHD = target: T1, GST-Ap-NF-kB RHD (Exaiptasia pallida (Aiptasia), UniProt A0A913YAJ5 2-422)
# T1 sequence: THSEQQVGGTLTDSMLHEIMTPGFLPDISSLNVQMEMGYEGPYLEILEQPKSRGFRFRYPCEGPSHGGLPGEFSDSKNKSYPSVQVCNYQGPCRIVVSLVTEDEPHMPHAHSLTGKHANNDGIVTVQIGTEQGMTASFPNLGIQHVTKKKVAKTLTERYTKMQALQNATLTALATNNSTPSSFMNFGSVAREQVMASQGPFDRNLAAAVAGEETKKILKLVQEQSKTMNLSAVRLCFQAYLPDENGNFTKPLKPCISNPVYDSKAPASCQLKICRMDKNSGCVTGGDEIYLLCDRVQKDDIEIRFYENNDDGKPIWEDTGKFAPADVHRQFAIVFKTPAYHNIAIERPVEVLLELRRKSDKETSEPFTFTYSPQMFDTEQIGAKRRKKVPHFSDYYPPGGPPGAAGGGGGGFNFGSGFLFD
# [1] = target: T2, GST-Nv-NF-kB (Cys allele) (Nematostella vectensis, UniProt E5G601 2-411)
# T2 sequence: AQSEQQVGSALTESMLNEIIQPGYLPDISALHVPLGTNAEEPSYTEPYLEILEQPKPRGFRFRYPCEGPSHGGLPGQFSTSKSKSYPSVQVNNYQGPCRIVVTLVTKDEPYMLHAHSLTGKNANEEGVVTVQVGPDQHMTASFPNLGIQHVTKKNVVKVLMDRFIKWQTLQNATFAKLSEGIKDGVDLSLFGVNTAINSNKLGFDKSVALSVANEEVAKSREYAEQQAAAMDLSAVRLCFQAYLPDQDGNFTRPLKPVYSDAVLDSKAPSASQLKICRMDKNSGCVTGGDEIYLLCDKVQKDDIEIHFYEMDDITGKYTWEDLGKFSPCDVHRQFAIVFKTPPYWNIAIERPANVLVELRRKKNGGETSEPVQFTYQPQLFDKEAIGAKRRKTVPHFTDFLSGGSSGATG
# [2] = target: T3, GST-Nv-NF-kB (Ser allele) (Nematostella vectensis, UniProt A7UNT2 2-411)
# T3 sequence: T2 sequence with Q21R, C66S, S207N, E215Q, V217A, E225K, A268E, D399E
# GST-Co-NF-kB = target: T4, GST-Co-NF-kB (Capsaspora owczarzaki, UniProt F1ARL5 200-546)
# T4 sequence: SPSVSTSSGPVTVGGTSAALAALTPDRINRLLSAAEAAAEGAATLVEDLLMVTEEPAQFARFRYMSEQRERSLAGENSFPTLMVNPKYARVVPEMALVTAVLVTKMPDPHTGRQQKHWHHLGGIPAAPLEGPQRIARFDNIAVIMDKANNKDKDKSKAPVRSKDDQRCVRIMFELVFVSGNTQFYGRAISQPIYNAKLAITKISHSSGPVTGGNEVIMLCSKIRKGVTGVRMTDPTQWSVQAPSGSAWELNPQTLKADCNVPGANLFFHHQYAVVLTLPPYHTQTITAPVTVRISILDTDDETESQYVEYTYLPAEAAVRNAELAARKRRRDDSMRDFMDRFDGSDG
# GST-Dm-Relish = target: T5, GST-Dm-Relish (Drosophila melanogaster, UniProt Q94527 99-473)
# T5 sequence: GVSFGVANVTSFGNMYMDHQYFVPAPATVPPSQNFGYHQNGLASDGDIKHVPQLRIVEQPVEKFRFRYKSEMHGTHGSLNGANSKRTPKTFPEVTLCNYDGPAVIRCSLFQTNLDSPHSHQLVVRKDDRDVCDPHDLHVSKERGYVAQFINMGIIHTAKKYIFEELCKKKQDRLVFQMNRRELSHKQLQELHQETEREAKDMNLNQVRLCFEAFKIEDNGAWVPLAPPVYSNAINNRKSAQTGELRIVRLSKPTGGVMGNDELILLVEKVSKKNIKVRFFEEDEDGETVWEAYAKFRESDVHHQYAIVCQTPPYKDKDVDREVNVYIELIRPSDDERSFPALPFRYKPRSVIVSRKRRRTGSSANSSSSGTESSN
# GST-Aq-NF-kB = target: T6, GST-Aq-NF-kB (Amphimedon queenslandica, UniProt A9Y5G7 2-389)
# T6 sequence: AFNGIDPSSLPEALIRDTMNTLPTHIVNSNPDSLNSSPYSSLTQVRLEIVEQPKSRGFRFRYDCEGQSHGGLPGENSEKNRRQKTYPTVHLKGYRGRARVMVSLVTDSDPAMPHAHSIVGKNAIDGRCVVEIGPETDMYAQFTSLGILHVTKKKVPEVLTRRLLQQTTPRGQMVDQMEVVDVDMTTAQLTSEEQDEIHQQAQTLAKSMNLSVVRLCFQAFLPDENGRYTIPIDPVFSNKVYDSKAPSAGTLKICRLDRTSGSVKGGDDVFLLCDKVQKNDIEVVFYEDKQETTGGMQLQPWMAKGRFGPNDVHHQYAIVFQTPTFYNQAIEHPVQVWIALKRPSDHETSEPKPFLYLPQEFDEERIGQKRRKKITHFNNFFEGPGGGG
Sequence,binding signal (GST-Ap-NF-kB RHD) [z-score],binding signal [1] [z-score],binding signal [2] [z-score],binding signal (GST-Co-NF-kB) [z-score],binding signal (GST-Dm-Relish) [z-score],binding signal (GST-Aq-NF-kB) [z-score]
CCGATTAACATCACGAAATTCCCTGATGTTAATCGGGTCTTGATTCGCTTGACGCTGCTG,4.84,6.78,7.28,4.17,4.59,5.74
CCGATTAACATCAAATATTTCCCTGATGTTAATCGGGTCTTGATTCGCTTGACGCTGCTG,3.87,6.57,6.99,5.89,4.25,6.66
CCGATTAACATCATCAGGGAAAATGATGTTAATCGGGTCTTGATTCGCTTGACGCTGCTG,2.12,4.35,–,2.95,–,2.95
CCGATTAACATCAAGGGGGGGTATGATGTTAATCGGGTCTTGATTCGCTTGACGCTGCTG,4.96,3.8,3.62,5.09,4.14,4.39
CCGATTAACATCAGGGAAGGACCTGATGTTAATCGGGTCTTGATTCGCTTGACGCTGCTG,1.78,2.28,1.09,–,4.44,3.91
CCGATTAACATCACACCCCCCCGTGATGTTAATCGGGTCTTGATTCGCTTGACGCTGCTG,4.06,3.09,3.09,4.58,4.46,3.38
CCGATTAACATCACAAATTTCCCTGATGTTAATCGGGTCTTGATTCGCTTGACGCTGCTG,4.62,6.4,6.92,5.22,3.72,6.5
CCGATTAACATCAACCCCCCCCTTGATGTTAATCGGGTCTTGATTCGCTTGACGCTGCTG,4.76,4,3.93,5.09,4.91,4.47
CCGATTAACATCACGGTAATCCCTGATGTTAATCGGGTCTTGATTCGCTTGACGCTGCTG,4.31,1.91,1.84,–,5.6,4.77
CCGATTAACATCACTATTTTCCCTGATGTTAATCGGGTCTTGATTCGCTTGACGCTGCTG,3.72,4.96,6.91,5.27,1.52,3.51
CCGATTAACATCAGGTCGGGAAATGATGTTAATCGGGTCTTGATTCGCTTGACGCTGCTG,1.76,2.6,–,3.1,–,1.83
CCGATTAACATCAATTTACCCACTGATGTTAATCGGGTCTTGATTCGCTTGACGCTGCTG,1.67,1.68,–,2.34,–,1.45
CCGATTAACATCAGGGAATTAGATGATGTTAATCGGGTCTTGATTCGCTTGACGCTGCTG,1.83,3.48,–,2.41,–,3.43
CCGATTAACATCAAAGATTTCCCTGATGTTAATCGGGTCTTGATTCGCTTGACGCTGCTG,4.23,6.33,7.19,4.84,2.9,5.13
CCGATTAACATCATTAGGGAAAATGATGTTAATCGGGTCTTGATTCGCTTGACGCTGCTG,3.51,6.08,7.94,2.21,1.55,4.53
CCGATTAACATCAGGGAAGTACATGATGTTAATCGGGTCTTGATTCGCTTGACGCTGCTG,1.18,1.34,1.35,1.54,9.23,2.86
CCGATTAACATCATGGGAAGGTTTGATGTTAATCGGGTCTTGATTCGCTTGACGCTGCTG,1.34,1.55,–,2.28,–,1.66
CCGATTAACATCAGAGTTTTCCCTGATGTTAATCGGGTCTTGATTCGCTTGACGCTGCTG,3.96,5.58,6.71,4.75,1.89,4.65
CCGATTAACATCAAAAAACTACCTGATGTTAATCGGGTCTTGATTCGCTTGACGCTGCTG,2.29,3,7.62,–,6.2,3.57
CCGATTAACATCACCCACTTCCCTGATGTTAATCGGGTCTTGATTCGCTTGACGCTGCTG,1.06,1.67,–,1.4,–,1.65
CCGATTAACATCAACATGGGAAATGATGTTAATCGGGTCTTGATTCGCTTGACGCTGCTG,1.54,2.51,–,1.82,–,1.66
CCGATTAACATCACTAAATTCCCTGATGTTAATCGGGTCTTGATTCGCTTGACGCTGCTG,3.8,5.35,–,4.15,3.63,4.56
CCGATTAACATCACACCACCCCCTGATGTTAATCGGGTCTTGATTCGCTTGACGCTGCTG,3.79,2.72,–,2.88,2.4,3.3
CCGATTAACATCAGGGGAGCACCTGATGTTAATCGGGTCTTGATTCGCTTGACGCTGCTG,4.77,3.52,–,3.23,4.91,4.81
CCGATTAACATCAGGGATTCACCTGATGTTAATCGGGTCTTGATTCGCTTGACGCTGCTG,5.22,4.92,–,1.03,9.89,5.57
